How the values were obtained:
Assay type in all cases: functional
[1] = tested on: Plasmodium falciparum; assay: GSK_TCMDC: Inhibition of Plasmodium falciparum 3D7 in whole red blood cells, using parasite LDH activity as an index of growth. Test compounds present at 2uM
[2] = tested on: Plasmodium falciparum; assay: GSK_TCMDC: Inhibition of Plasmodium falciparum Dd2 in whole red blood cells, using parasite LDH activity as an index of growth. Test compounds present at 2uM
[3] = tested on: HepG2; assay: GSK_TCMDC: Percent inhibition of human HepG2 cell line. Test compounds present at 10uM.

SMILES | Inhibition [1] [%] | Inhibition [2] [%] | Inhibition [3] [%]
Cc1ccc(S(=O)(=O)NC2=NC(=N)N(OCc3ccc(Cl)c(Cl)c3)C(C)(C)N2)cc1 | 88 | 0 | 0
Br.CC1(C)NC(N)=NC(=N)N1OCC1CCCCC1 | 94 | 97 | 67
O=C(Nc1ccc([N+](=O)[O-])cc1)c1nn(-c2ccccc2)cc1/N=C/c1cccc(O)c1 | 98 | 37 | 10
Nc1ncc(OC2CCCCC2)c(N)n1 | 94 | 0 | 0
CN1CCN(CC(=O)Nc2ccc(-c3cccc(-c4nc5cc(F)ccc5[nH]4)c3)cc2)CC1 | 100 | 100 | 18
O=C(/C=C/c1ccc(Cl)c(Cl)c1)N1CCN(C(=O)Nc2cccc(C(F)(F)F)c2)CC1 | 99 | 100 | 53
COc1ccccc1N1CCN(CCCCNC(=O)c2ccc(NC(=O)c3cc(Cl)cc(Cl)c3)cc2)CC1 | 100 | 75 | 9
O=[N+]([O-])c1ccc(/C=N/O)nc1 | 80 | 98 | 80
Cc1nc2nc(N)nc(N)c2c(C)c1Cc1ccccc1.Cl | 95 | 0 | 62
N#Cc1cccc(C(=O)Nc2ccc(-c3cccc(CN4CCC(O)CC4)c3)cc2)c1.O=C(O)C(F)(F)F | 100 | 68 | 33
CN(C)CCNCc1cccc(-c2ccc3c(Nc4cc(O)c(Cl)cc4F)ccnc3c2)c1 | 99 | 59 | 6
CN1CCN(CCCN(Cc2ccc(-c3ccc(CNCCc4ccccc4)cc3)cc2)C(=O)c2cccs2)CC1.O=C(O)C(F)(F)F | 98 | 78 | 32
CCCC(CC)n1ccc2c3c(N)nc(N)nc3ccc21.CS(=O)(=O)O (configuration not stated) | 94 | 97 | 67
N=C(N)c1ccc(Oc2ccc(C(=N)N)cc2)cc1.O=S(=O)(O)CCO | 92 | 85 | 18
CC(C)(C)n1nnnc1C(c1cccnc1)N(Cc1ccccc1)Cc1ccc(Cl)cc1 (configuration not stated) | 96 | 17 | 0
Br.Nc1ccc(-c2csc(Nc3ccncc3)n2)cc1 | 95 | 50 | 12
CCN(CC)CCN(Cc1ccc(-c2ccc(C(F)(F)F)cc2)cc1)C(=O)Cn1c(CCC2CCCCC2)nc(=O)c2ccccc21.O=C(O)C(O)C(O)C(=O)O | 87 | 25 | 32
COc1ccc(-c2ccc(CNC(=O)c3ccc(Cl)cc3)c(F)c2)cc1CN1CCCN(C)CC1.O=C(O)C(F)(F)F | 99 | 48 | 25
COc1ccc(/C=C/C(=O)NCCCCCN2CCC(c3c[nH]c4ccccc34)CC2)cc1O | 91 | 1 | 9
CO/C(=C\C=C\c1cc2cc(Cl)c(Cl)cc2[nH]1)C(=O)NC1CC2CCC(C1)N2C.Cl (configuration not stated) | 88 | 23 | 46
Cc1cc(C(=O)NCc2ccc(-c3c(C)noc3C)cc2)n(-c2ccccc2)n1 | 92 | 90 | 4
CN(C)c1ccc(CN2CCC(CNC(=O)c3cc(-c4ccccc4Cl)cs3)C2)cc1.O=C(O)C(F)(F)F (configuration not stated) | 91 | 5 | 29
CCCCCCN1CCC(NCc2cccc(C(F)(F)F)c2)CC1.O=C(O)C(F)(F)F | 100 | 82 | 18
CS(=O)(=O)Cc1ccc(Nc2nccc(N3CCCc4cc(NC(=O)Nc5cccc(C(F)(F)F)c5)ccc43)n2)cc1 | 100 | 99 | 46
O=C(NCCN1CCCC1)c1cccc(-c2ccc(-c3nc4cc(F)ccc4[nH]3)s2)c1 | 100 | 4 | 51
Cc1cccc2nc(-c3ccc(-c4ccc(NC(=O)C(=O)c5cccn5C)cc4)cc3)[nH]c12 | 95 | 15 | 40
CCOC(=O)NC1=NC(C)(C)N(OCc2cccc3c2ccc2ccccc23)C(NC(=O)OCC)=N1 | 98 | 3 | 3
CN(C)c1ccc(-c2csc(C(=O)NC3CCN(CCC(C)(C)C)C3)c2)cc1.O=C(O)C(F)(F)F (configuration not stated) | 95 | 36 | 20
Cc1ccc(NC(=S)N2CCCN(CCCCCNC(=O)/C=C/c3ccc(Cl)c(Cl)c3)CC2)cc1Cl | 93 | 5 | 14
